Measured values taken from PubChem BioAssay (NCI).
The panel holds about 83,000 compounds, 20% with a hit somewhere; the sample as a whole holds those more often.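 The endpoint reported here, percent growth, reads 100 for growth as untreated, 0 for no net growth and -100 for all cells dead.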 A number with no mark means an inactive call. Activity calls are given as the source filed them. Rule for the calls: active = growth percent below 10; inactive = the rest.

Assays:
Test in all cases: NCI-60 one-dose screen, 48 h (100 = growth as untreated, 0 = no growth, -100 = all killed)
Settings in all cases: 10 µM unless noted
[1] = tested on: NCI-H23 lung
[2] = tested on: NCI-H226 lung
[3] = tested on: HOP-62 NSCLC
[4] = tested on: NCI-H460 lung
[5] = tested on: NCI-H522 lung
[6] = tested on: A549/ATCC NSCLC
[7] = tested on: 786-0 renal
[8] = tested on: COLO 205 colon
[9] = tested on: DU-145 prostate
[10] = tested on: NCI-H322M lung

Row | Structure (SMILES) | growth [1] | growth [2] | growth [3] | growth [4] | growth [5] | growth [6] | growth [7] | growth [8] | growth [9] | growth [10]
1 | COc1cc2c(cc1OCCCOc1ccc(-c3cc4ccccc4c4ccccc34)cc1)N=C[C@@H]1CCCN1C2=O | -39.3% (active) | -78.7% (active) | -45% (active) | -45.2% (active) | -43.9% (active) | -17.4% (active) | -79.9% (active) | -0.637% (active) | -35.6% (active) | 
2 | CCOC(=O)c1c(C)nc(C)c(C(=O)OCC)c1-c1cccnc1 | 101% | 106% | 94.6% | 101% | 95.8% | 103% | 94.5% | 101% | 116% | 
3 | C[C@]12C[C@H](O)[C@H]3[C@@H](CCC4=CC(=O)CC[C@@]43C)[C@@H]1CC[C@@H]2C(=O)CO | 11% | 79.5% | 102% | 103% |  |  | 101% | 96% | 108% | 105%
4 | COc1ccc2c(c1)C(=O)/C(=C/c1ccc([N+](=O)[O-])s1)O2 | 7.22% (active) | 60% | 35.2% | -3.34% (active) | -86.4% (active) | 8.34% (active) | 28.1% | -64.7% (active) | 43.8% | 
5 | COc1ccc(Cn2cc3c(c2-c2ccccc2)CCc2cncnc2-3)cc1 | 69.9% | 72.1% | 61.1% | 27% | 26.1% | 46.6% | 57.3% | 45.5% | 72.9% | 
6 | COC(=O)[C@]12CC[C@@H](C)[C@H](C)[C@@H]1C1=CC[C@@H]3[C@@]4(C)C[C@@H](OC(=O)c5ccco5)[C@H](O)[C@@](C)(CO)[C@@H]4[C@H](O)C[C@@]3(C)[C@]1(C)CC2 | -84.1% (active) | -53.4% (active) | -88.3% (active) | -84.7% (active) | -83.3% (active) | -92.7% (active) | -77.8% (active) | -93.3% (active) | -100% (active) | 
7 | CCC(C)CC(C)C(=O)c1c(O)ccn(O)c1=O (stereo not drawn) | 25.2% | 95.8% | 24% | 23.7% | 33.2% | 22.6% | 70% | 108% | 42.7% | 
8 | COc1cc(-c2cc(C(=O)Nc3nc4ccccc4s3)nc3cc(-c4ccccc4)nn23)cc(OC)c1OC | 49.1% | 70.2% | 46.6% | 79.3% | 18.8% | 77.5% | 81.6% |  | 51.5% | 
9 | CCCCOc1ccc(C(C)(C)c2ccc(OCCCC)cc2)cc1 | 103% | 104% | 102% | 113% |  |  | 91% | 121% | 107% | 
10 | Cn1cc(-c2csc(-c3c[nH]c4ncccc34)n2)c2cc(F)cnc21 | 74% | 73.5% | 79.5% | 61.3% | 86.8% | 85.3% | 90.5% |  |  | 
11 | CC[C@]1(O)CC2CN(CCc3c([nH]c4ccccc34)[C@@](C(=O)OC)(c3cc4c(cc3OC)N(C)[C@H]3[C@@](O)(C(=O)OC)[C@H](OC(C)=O)[C@]5(CC)C=CCN6CC[C@]43[C@@H]65)C2)C1 (stereo partly drawn) | 16.1% | 48.9% | 31.7% | 2.54% (active) | -17.9% (active) | 17.2% | 13.8% | -50.7% (active) | -39.8% (active) | 
12 | CCN(CC)CCCCNc1c2ccccc2[n+](C)c2c1[nH]c1ccccc12 | -35.9% (active) | -11.8% (active) | -3.3% (active) | 3.4% (active) | -84.7% (active) | 2.8% (active) | -7.1% (active) | -65.9% (active) | -0.206% (active) | 
13 | N#Cc1ccc(NC(=O)Nc2ccc(Oc3ccc(NC(=O)Nc4ccc(C#N)cc4)cc3)cc2)cc1 | -0.877% (active) | 42.5% | 31.6% | 18.9% | -33.4% (active) | 26.9% | 30.3% | -0.221% (active) | 35.3% | 
14 | Nc1nc(SCC2(CCl)COC2)c2[nH]cnc2n1 | 97.1% | 100% | 89.7% | 107% | 80.2% | 97.8% | 99.4% | 106% | 116% | 
15 | Cn1cc(-c2csc(-c3cn(C)c4ncccc34)n2)c2cc(Br)cnc21 | 82% |  | 100% | 95.4% | 98.7% | 87% | 93.8% |  |  | 104%
16 | O=[P@@]1(c2ccccc2)O[C@H](COCc2ccccc2)[C@@H](OCc2ccccc2)[C@H](OCc2ccccc2)[C@H]1NCc1ccccc1 | 20.5% | 40.6% | 54.3% | 4.06% (active) |  | 13.3% | 13.9% | -57.2% (active) | 45.7% | 
17 | Cn1c(=O)c2nc(SCc3ccccc3)n(C)c2n(C)c1=O | 108% | 102% | 107% | 109% |  | 99.2% | 109% | 104% | 117% | 
18 | O=C(/C(=C/c1ccc([N+](=O)[O-])cc1)c1ccccc1)c1ccccc1 | 67.1% | 56.6% | 88.9% | 65.6% | 31.4% | 48.7% | 65.3% | 87.6% | 23.4% | 
19 | COc1ccc(-c2cc(C(=O)Nc3nc4cc(C)c(C)cc4s3)nc3cc(-c4ccccc4)nn23)cc1OC | 96% | 113% | 100% | 112% | 89% | 94.5% | 112% |  | 121% | 
20 | O=C(/C=C/c1cccnc1)/C=C/c1cccnc1 | -5.04% (active) | 2.94% (active) | 98.9% | 18.5% | -91.2% (active) | 6.27% (active) | 5.1% (active) | -84.8% (active) | -29.6% (active) | 
21 | O=C(/C=C/c1cc2ccccc2[nH]c1=O)c1ccc(Cl)cc1 | 25.7% | 40.7% | 44.4% | 12% | -57.5% (active) | 42.1% | 43% | 49.4% | 12.4% | 
22 | Cc1cc(C)c(OC(=O)CSc2nc3ccccc3c(=O)n2CCc2ccccc2)cc1C | 101% | 84.8% | 104% | 74.1% | 98% | 91.9% | 105% | 96% | 110% | 
23 | O=c1[nH]c(Cl)nc2c1cnn2-c1ccccc1 | 81.3% | 92.5% | 91.3% | 95.3% | 97.1% | 113% |  | 107% | 104% | 
24 | CCOC(=O)C1C(=O)OC2CCCCC21 (stereo not drawn) | 101% | 113% | 127% | 110% | 108% | 102% | 100% | 120% |  | 
25 | CN1C(=O)/C(=C/c2nc(-c3cccc(F)c3)n3ccccc23)c2ccccc21 | 83.7% | 84.4% | 80.7% | 56.1% | 40% | 44.9% | 70.7% | 93% | 82.6% | 
26 | CC(=O)c1ccc2c3c(n(C)c2c1)CCCC3 | 104% | 33% | 101% | 84.9% | 95.2% | 106% | 92.7% |  | 98.3% | 
27 | CO[C@H]1/C=C/O[C@@]2(C)Oc3c(C)c(O)c4c(O)c(c(/C=N/N5C(C)CN(Cc6ccccc6)CC5C)c(O)c4c3C2=O)NC(=O)/C(C)=C\C=C\[C@H](C)[C@H](O)[C@@H](C)[C@@H](O)[C@@H](C)[C@H](OC(C)=O)[C@@H]1C (stereo partly drawn) | 14.7% | 68.1% | 89.1% | 54.9% | -12.5% (active) |  | 68.7% | 80.1% | 81.6% | 
28 | CC(C)(C)c1cc(O)c(O)c(C(C)(C)C)c1 | 48.4% | 75.6% | 64.7% | 14.7% | 0.232% (active) | 20.9% | 52.2% | 64.9% | 68.7% | 
29 | COc1ccc(-c2cc(Cc3cccs3)c(=O)n(Cn3cncn3)n2)cc1 | 102% |  | 110% | 112% | 91.6% | 97.3% | 104% | 117% | 124% | 100%
30 | O=C(Nc1cccc(-n2cc(-c3ccncc3)c(-c3ccc(O)c(Cl)c3)n2)c1)Nc1ccc(Cl)c(C(F)(F)F)c1 | 1.11% (active) |  | 4.91% (active) | 3.16% (active) |  | -14.8% (active) | -6.01% (active) |  | 4.68% (active) | -17.7% (active)
